# Test results: PubChem BioAssay AID720517 (National Center for Advancing Translational Sciences (NCATS), 2013)
# Results filed as inconclusive are left out. A call without a number means that no potency is given here. Calls of active or inactive are those of the source. Calls come from the whole dose curve; as a rule, active = well fitted activation curve with a large enough effect; inconclusive = small, poorly fitted or top-dose-only effect; inactive = flat fitted curve, though single readings scatter.
# Experiment: qHTS for Inhibitors of Cell Surface uPA Generation: FP59 Counterscreen for Cherry-picked Compounds
# Conditions: FP59 anthrax toxin cytotoxicity counterscreen, cells; series mostly up to 115 µM
row,SMILES,Potency
1,COC(=O)c1cc(CNC(=O)c2ccc(N3CCCC3)c([N+](=O)[O-])c2)ccc1OC,inactive
2,Cc1cccc(C(=O)NC2CCN(CC(=O)N3CCOCC3)CC2)c1,inactive
3,C/C=C/C(=O)Nc1cccc(C2=NOC3(C2)C[C@@H](C(N)=O)N(C(=O)c2cc([N+](=O)[O-])cc([N+](=O)[O-])c2C)C3)c1 (some centres undefined),inactive
4,COc1ccc(S(=O)(=O)N2CCOCC2)cc1NC(=O)CN1C(=O)NC2(CCCC2)C1=O,inactive
5,CC1(C(=O)OCC(=O)Nc2ccc(Cl)cn2)CC1(Cl)Cl (centres undefined),inactive
6,Oc1ccc(/C=N/Nc2cccc(Cl)n2)c(O)c1,inactive
7,O=C(N/C(=C\c1cccc([N+](=O)[O-])c1)C(=O)N1CCOCC1)c1ccc([N+](=O)[O-])cc1,inactive
8,COc1ccc(N2CCN(C3CCN(S(=O)(=O)c4ccc(F)cc4)CC3)CC2)cc1,inactive
9,Nc1nc2ccc(Br)cc2o1,inactive
10,COc1ccc2nc3c(cc2c1)c(NC(=O)C1CCCO1)nn3CC(C)C (centres undefined),inactive
11,CN(C)c1ccc(S(=O)(=O)N2CCC(Cc3ccccc3)CC2)cn1,inactive
12,CSCC[C@H](NC(=O)[C@H](Cc1ccccc1)n1c(=O)[nH]c2ccccc2c1=O)C(=O)N1CCC[C@@H]1C(=O)O,inactive
13,C=CCn1c(SCc2ccc(C(=O)NCCO)cc2)nc2ccccc2c1=O,inactive
14,CCc1ccc(NC(=O)Cn2cnc([N+](=O)[O-])c2)cc1,inactive
15,Cc1noc(C)c1CSCC(=O)Nc1cc(Cl)ccc1N1CCCCC1,inactive
16,Cc1ccc(C)c(NC(=O)CCN2CCN(c3ccccc3F)CC2)c1,inactive
17,CC[C@]1(C(=O)OC)[C@H]2C(=O)N(C)C(=O)[C@H]2[C@H]2CN(C)C(=NC3CCCCC3)N21,inactive
18,CC(=O)c1ccc(NC(=O)CN2CCN(c3ccccc3)CC2)cc1,inactive
19,Cc1nc2ccc(Br)cn2c1C(=O)N/N=C\c1ccccc1Cl,inactive
20,COc1cc(C2NC(=O)NC(C)=C2C(=O)OCC2CCCCC2)ccc1O (centres undefined),inactive

row,SMILES,Potency
1,COc1cc(OC)cc(C(=O)NC(C(=O)Nc2ccc3c(c2)CCC3)C(C)C)c1 (centres undefined),inactive
2,CC(=O)NCCc1cnc[nH]1,inactive
3,CC(C)OC(=O)Nc1ccc(-c2ccc(NC(=O)OC(C)C)cc2Cl)c(Cl)c1,inactive
4,O=C(O)c1ccc(-n2nnnc2SCc2cccc(Br)c2)cc1,inactive
5,COc1ccc([C@H]2[C@H](C(=O)OC(C)(C)C)N3N=Cc4ccccc4C3C23C(=O)c2ccccc2C3=O)cc1OC (some centres undefined),inactive
6,O=C(CCCOc1ccc(Cl)cc1Cl)NCc1ccncc1,inactive
7,C=CCOC(=O)C1=C[C@H](c2ccc(C(F)(F)F)cc2)[C@@H](CCCO)[C@H](OCC)O1,inactive
8,CC(C)c1ccc(C2/C(=C(\O)c3ccc4c(c3)OCCO4)C(=O)C(=O)N2CCN2CCOCC2)cc1 (centres undefined),inactive
9,Cc1ccc(S(=O)(=O)NNC(=O)c2ccc(F)cc2)cc1,inactive
10,CCc1ccccc1NC(=O)CN(C)C(=O)CSc1nnc(Nc2cccc(C)c2C)s1,inactive
11,NC(=O)CC(NC(=O)Cc1cccc2ccccc12)c1ccc(N2CCN(c3ccccc3)CC2)c([N+](=O)[O-])c1 (centres undefined),inactive
12,O=C(N/N=C/c1cccs1)c1ccco1,inactive
13,O=C(Nn1cnnc1)c1ccc(Cl)c(Cl)c1,inactive
14,CC(=O)c1ccc(NC(=O)Nc2ccc(Br)cc2C)cc1,inactive
15,Cc1cc(C)n2nc(CNS(=O)(=O)c3ccc(F)c(C)c3)nc2n1,inactive
16,COCCOC(=O)C1=C(C)NC(=O)NC1c1cccc2ccccc12 (centres undefined),inactive
17,O=C(Nn1cnnc1)c1ccc(Cl)cc1,inactive
18,COC(=O)c1ccccc1NC(=O)Nc1nnc(N2CCCCC2C)s1 (centres undefined),inactive
19,O=C(c1cc([N+](=O)[O-])cc([N+](=O)[O-])c1)N(c1ccccn1)c1ccccn1,inactive
